Reference: PubChem BioAssay (Tox21)
“And” between values parts separate entries of the source, which are not always exact repeats. Identical values can stand only once. Inconclusive results are not listed. The source holds several records for some structures; these can differ, active in one and inactive in another. The source made the active and inactive calls. The call rests on the fitted dose curve; in most records, active means well fitted curve in the direction sought with a large enough effect in the repeat runs; inconclusive means weak or mixed curves; inactive means no such curve, though single readings can be large; an effect the other way counts as inactive or inconclusive.

Experiments:
[1] = A CellTox Green Cytotoxicity Assay to monitor cytotoxicity in HEK293 cells - 40 hour (AID 1224871); further: nearly all actives have a fitted effect of over 45% in size; further: potency means the concentration at half of the fitted maximal effect
Procedure, shortened: (§1)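 Fluorescence intensity, read at 0, 8, 16, 24, 32 and 40 h of compound treatment, reflected dye binding to DNA of dead HEK293 cells; compounds (23 nL, DMSO) were added 5 h after plating cells with reagent.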

[2] = qHTS RealTime-Glo MT Cell Viability Assay in HEK293 cells - 16 hour (AID 1224872); further: nearly all actives have a fitted effect of over 50% in size; further: potency means the concentration at half of the fitted maximal effect
Procedure, shortened: (§2)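 Cells + reagent dispensed (600 cells/well, HEK293) → 5 h at 37 C/5% CO2 → 23 nL compound in DMSO pinned → 40 h at 37 C → luminescence read at 0, 8, 16, 24, 32, 40 h.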

[3] = qHTS RealTime-Glo MT Cell Viability Assay in HEK293 cells - 40 hour (AID 1224874); settings: RealTime-Glo luminescence; max response: stronger effect = lower value; further: nearly all actives have a fitted effect of over 50% in size; further: potency means the concentration at half of the fitted maximal effect
Procedure, shortened: (§3)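 Viable HEK293 cells reduce a cell-permeant prosubstrate; the product diffuses out and is consumed by NanoLuc in the medium to give light. Compounds went in after a 5 h incubation and plates were read over the treatment course.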

[4] = A CellTox Green Cytotoxicity Assay to monitor cytotoxicity in HEK293 cells - 24 hour (AID 1224875); further: series mostly up to about 77 µM; nearly all actives have a fitted effect of over 45% in size
Procedure, shortened: as §1

[5] = qHTS RealTime-Glo MT Cell Viability Assay in HepG2 cells - 32 hour (AID 1224877); further: nearly all actives have a fitted effect of over 55% in size; further: potency means the concentration at half of the fitted maximal effect
Procedure, shortened: (§4)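 Real-time, nonlytic viability: 600 HepG2 cells/well mixed with NanoLuc enzyme plus prosubstrate; 5 h settle, compound (DMSO) added by pintool; luminescence monitored over 40 h at 37 C.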

[6] = A CellTox Green Cytotoxicity Assay to monitor cytotoxicity in HepG2 cells - 24 hour (AID 1224878); further: nearly all actives have a fitted effect of over 45% in size; further: potency means the concentration at half of the fitted maximal effect
Procedure, shortened: (§5)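 Using 1536-well format, dye-containing HepG2 suspension was seeded, allowed 5 h at 37 C/5% CO2, dosed by pintool with compounds, positive and negative controls, and imaged for fluorescence across 40 h.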

[7] = A CellTox Green Cytotoxicity Assay to monitor cytotoxicity in HepG2 cells - 40 hour (AID 1224879); further: nearly all actives have a fitted effect of over 40% in size; further: potency means the concentration at half of the fitted maximal effect
Procedure, shortened: as §5

[8] = qHTS RealTime-Glo MT Cell Viability Assay in HEK293 cells - 0 hour (AID 1224880); further: top concentration of the series differs between compounds; nearly all actives have a fitted effect of over 45% in size
Procedure, shortened: as §3

[9] = A CellTox Green Cytotoxicity Assay to monitor cytotoxicity in HEK293 cells - 32 hour (AID 1224881); further: nearly all actives have a fitted effect of over 40% in size; further: potency means the concentration at half of the fitted maximal effect
Procedure, shortened: as §1

[10] = A CellTox Green Cytotoxicity Assay to monitor cytotoxicity in HepG2 cells - 0 hour (AID 1224882); further: nearly all actives have a fitted effect of over 35% in size; further: potency means the concentration at half of the fitted maximal effect
Procedure, shortened: as §5

[11] = A CellTox Green Cytotoxicity Assay to monitor cytotoxicity in HepG2 cells - 32 hour (AID 1224883); further: nearly all actives have a fitted effect of over 50% in size; further: potency means the concentration at half of the fitted maximal effect
Procedure, shortened: as §5

[12] = A CellTox Green Cytotoxicity Assay to monitor cytotoxicity in HEK293 cells - 8 hour (AID 1224884); further: nearly all actives have a fitted effect of over 35% in size; further: potency means the concentration at half of the fitted maximal effect
Procedure, shortened: as §1

[13] = qHTS RealTime-Glo MT Cell Viability Assay in HepG2 cells - 16 hour (AID 1224885); further: nearly all actives have a fitted effect of over 50% in size; further: potency means the concentration at half of the fitted maximal effect
Procedure, shortened: as §4

[14] = qHTS RealTime-Glo MT Cell Viability Assay in HEK293 cells - 8 hour (AID 1224887); further: nearly all actives have a fitted effect of over 50% in size; further: potency means the concentration at half of the fitted maximal effect
Procedure, shortened: as §3

[15] = A CellTox Green Cytotoxicity Assay to monitor cytotoxicity in HEK293 cells - 16 hour (AID 1224888); further: nearly all actives have a fitted effect of over 35% in size
Procedure, shortened: as §1

[16] = qHTS RealTime-Glo MT Cell Viability Assay in HepG2 cells - 0 hour (AID 1224889); further: nearly all actives have a fitted effect of over 50% in size
Procedure, shortened: as §4

[17] = A CellTox Green Cytotoxicity Assay to monitor cytotoxicity in HepG2 cells - 8 hour (AID 1224890); further: nearly all actives have a fitted effect of over 45% in size; further: potency means the concentration at half of the fitted maximal effect
Procedure, shortened: as §5

[18] = qHTS RealTime-Glo MT Cell Viability Assay in HepG2 cells - 8 hour (AID 1224873); further: nearly all actives have a fitted effect of over 55% in size; further: potency means the concentration at half of the fitted maximal effect
Procedure, shortened: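 Real-time viability: cells seeded at 600 per well together with NanoLuc and cell-permeant prosubstrate, compounds added after 5 h incubation. Luminescence tracked at 0, 8, 16, 24, 32 and 40 h of exposure.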

[19] = A CellTox Green Cytotoxicity Assay to monitor cytotoxicity in HepG2 cells - 16 hour (AID 1224876); further: nearly all actives have a fitted effect of over 45% in size
Procedure, shortened: as §5

[20] = qHTS RealTime-Glo MT Cell Viability Assay in HEK293 cells - 24 hour (AID 1224886)
Procedure, shortened: as §2
On the % scale 0 is the no-effect control and ±100 the full control effect.

CC[n+]1ccccc1
inactive and 49.1 µM (active): Potency [5]
active: Potency [3] 21.7 µM
inactive: Potency [1] | Potency [2] | max response [3] 9.29% [middle of 4 runs] | Potency [4] | Potency [6] | Potency [7] | outcome [8] | Potency [9] | Potency [10] | Potency [11] | Potency [12] | Potency [13] | Potency [14] | Potency [15] | Potency [16] | Potency [17]

Nc1ccc(-c2ccc(N)c(Cl)c2)cc1Cl
active: Potency [2] 24.5 µM | Potency [3] 12.4 µM and 14.4 µM and 12.3 µM | Potency [7] 15.6 µM and 12.9 µM and 27.5 µM | Potency [11] 17.5 µM and 14.4 µM and 27.5 µM | Potency [14] 24.5 µM
inactive: outcome [8] | Potency [16]
inactive and 49 µM (active): Potency [5] | Potency [9] | Potency [12] | Potency [13]
inactive and 43.6 µM (active): Potency [1] | Potency [18] | Potency [10] | Potency [17]
inactive and 27.5 µM (active): Potency [6]

CCCCCC[n+]1ccccc1
active: Potency [3] 27.8 µM [middle of 5 runs]
inactive: Potency [1] | Potency [2] | max response [3] -3.16% | Potency [4] | Potency [19] | Potency [5] | Potency [6] | Potency [7] | outcome [8] | Potency [9] | Potency [10] | Potency [11] | Potency [12] | Potency [13] | Potency [14] | Potency [15] | Potency [16] | Potency [17]

CCCn1cc[n+](C)c1
inactive: Potency [1] | Potency [2] | max response [3] 9.61% and -4.66% and 2.37% | Potency [4] | Potency [19] | Potency [5] | Potency [6] | Potency [7] | outcome [8] | Potency [9] | Potency [10] | Potency [11] | Potency [12] | Potency [13] | Potency [14] | Potency [15] | Potency [16] | Potency [17]

COP(=O)(OC)OC=C(Cl)Cl
inactive: Potency [1] | Potency [2] | max response [3] 12.8% and 2.89% and 15.7% | Potency [4] | Potency [5] | Potency [6] | Potency [7] | outcome [8] | Potency [9] | Potency [10] | Potency [11] | Potency [12] | Potency [13] | Potency [20] | Potency [14] | Potency [15] | Potency [16] | Potency [17]

CCC[N+]1(C)CCCCC1
inactive and 34.8 µM (active): Potency [5]
inactive: Potency [1] | Potency [2] | max response [3] -1.58% and 7.15% and 0.391% | Potency [4] | Potency [19] | Potency [6] | Potency [7] | outcome [8] | Potency [9] | Potency [10] | Potency [11] | Potency [12] | Potency [13] | Potency [14] | Potency [15] | Potency [16] | Potency [17]

COc1ccc(N)cc1
inactive and 219 nM (active): Potency [6]
inactive: Potency [1] | Potency [2] | max response [3] -4.85% [middle of 4 runs] | Potency [4] | Potency [5] | outcome [8] | Potency [9] | Potency [10] | Potency [12] | Potency [13] | Potency [14] | Potency [15] | Potency [16] | Potency [17]
inactive and 245 nM (active): Potency [7] | Potency [11]

CCCC[n+]1ccccc1C
inactive: Potency [1] | Potency [2] | max response [3] 0.73% [middle of 6 runs] | Potency [4] | Potency [5] | Potency [6] | Potency [7] | outcome [8] | Potency [9] | Potency [10] | Potency [11] | Potency [12] | Potency [13] | Potency [14] | Potency [15] | Potency [16] | Potency [17]

C[N+](C)(C)Cc1ccccc1
inactive: Potency [1] | Potency [2] | max response [3] 3.99% and 18.8% and -0.0813% | Potency [4] | Potency [5] | Potency [6] | Potency [7] | outcome [8] | Potency [9] | Potency [10] | Potency [11] | Potency [12] | Potency [13] | Potency [20] | Potency [14] | Potency [15] | Potency [16] | Potency [17]

OCCOc1ccccc1
inactive: Potency [1] | Potency [2] | max response [3] -3.05% and 0.273% and 2.22% | Potency [4] | Potency [5] | Potency [6] | Potency [7] | outcome [8] | Potency [9] | Potency [10] | Potency [11] | Potency [12] | Potency [13] | Potency [14] | Potency [15] | Potency [16] | Potency [17]
